D2 ag-1: HTS Assay for Allosteric Agonists of the Human D2 Dopamine Receptor: Primary Screen for Agonists | D(2) dopamine receptor (Homo sapiens), P14416 | hit rate 0.53% among 340,000 | activation, % at 2 µM | HEK293 T-REx D2 cells, calcium flux agonist mode | AID 485358, 2010;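 active means activation over 3 SD above normal in the single-dose calcium agonist read, cut at about 30% in these data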
Target sequence (P14416 whole entry, looked up): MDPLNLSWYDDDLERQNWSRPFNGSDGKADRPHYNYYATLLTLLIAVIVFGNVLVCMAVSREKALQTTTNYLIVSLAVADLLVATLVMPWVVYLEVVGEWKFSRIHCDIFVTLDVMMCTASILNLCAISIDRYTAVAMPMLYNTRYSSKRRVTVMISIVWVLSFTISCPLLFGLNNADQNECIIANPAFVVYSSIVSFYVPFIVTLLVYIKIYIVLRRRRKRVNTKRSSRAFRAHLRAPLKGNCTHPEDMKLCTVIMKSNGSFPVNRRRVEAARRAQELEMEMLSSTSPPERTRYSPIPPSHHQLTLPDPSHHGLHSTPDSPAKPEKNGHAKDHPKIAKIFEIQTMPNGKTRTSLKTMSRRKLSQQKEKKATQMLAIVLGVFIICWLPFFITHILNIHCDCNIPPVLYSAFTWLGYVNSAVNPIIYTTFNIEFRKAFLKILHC
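In this primary screen, compounds producing a positive calcium signal within 180 s of addition to tetracycline-induced, force-coupled HEK293 Trex D2 cells are flagged; cells are dye-loaded with a no-wash calcium kit beforehand.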
D2 PAM-1: HTS Assay for Positive Allosteric Modulators of the Human D2 Dopamine Receptor: Primary Screen for Potentiators. D(2) dopamine receptor (Homo sapiens), P14416. HEK293 T-REx D2, calcium flux, EC20 dopamine potentiation. potentiation, % at 10 µM. hit rate 0.34% among 340,000. AID 485347, 2010;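 active means potentiation over 3 SD above the plate norm, cut at about 30% in these data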
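Tetracycline-induced Hek293 Trex D2 cells, force-coupled to calcium, loaded with no-wash calcium dye. Compound added with 180 s kinetic read for agonism, then EC20 dopamine and a further 180 s read for potentiation.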
D2 ag-2: Beta-Arrestin HTS for Positive Allosteric Modulators of the Human D2 Dopamine Receptor: Agonists; D(2) dopamine receptor (Homo sapiens), P14416; DiscoveRx PathHunter D2 beta-arrestin, luminescence, 90 min; 100% = 57 uM dopamine signal; activation, % (test concentration not listed); hit rate 0.084% among 360,000; AID 624465, 2012; in the data active means activation above about 40%; inconclusive means between about 15% and that limit
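Agonist mode: compounds alone added to overnight-plated D2 PathHunter cells for 90 min at 37 C, with 57 uM final dopamine (EC100) defining full response. Beta-arrestin recruitment detected by chemiluminescent reagent, read after 1 h at ambient temperature.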
D2 PAM-2: Beta-Arrestin HTS for Positive Allosteric Modulators of the Human D2 Dopamine Receptor: Potentiators. D(2) dopamine receptor (Homo sapiens), P14416. DiscoveRx D2 beta-arrestin cells, luminescence, 90 min; 100% = 57 uM dopamine signal. potentiation, % (concentration not given with the values). hit rate 0.23% among 360,000. AID 624464, 2012; in the data active means potentiation above about 50%; inconclusive means mostly about 30% to 49%
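PathHunter beta-arrestin assay in DiscoveRx D2 cells. Compounds were added with an EC20 of dopamine (50 nM final) for 90 min at 37 deg C. Luminescence was read 1 h after detection reagent, with 57 uM dopamine as the EC100 control.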
D2 antagonist: HTS Assay for Allosteric Antagonists of the Human D2 Dopamine Receptor: Primary Screen for Antagonists; D(2) dopamine receptor (Homo sapiens), P14416; HEK293 TREx D2 cells, calcium flux, dopamine EC80; inhibition, % at 10 µM; hit rate 2% among 340,000; in the data active means inhibition above about 30%; inactive means below that, where a call was filed
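Dopamine at EC80 is the agonist stimulus; test compounds precede it by 180 s. Calcium flux read kinetically in a force-coupled, inducible HEK293 T-REx D2 cell line.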
Each line names hits and unclear results; the compound was inactive in the other large screens. In the library only some 2.4% were active in any assay of this set; here they are far more common.

CCOC(=O)N1CCN(CC(O)COc2ccccc2C(C)CC)CC1 (stereo not drawn)	D2 antagonist 32
COCC(=O)OC1CCn2c1nc1c2C(=O)C(C)=C(NC(C)=O)C1=O (stereo not drawn)	D2 ag-2 inconclusive, D2 PAM-2 87 (no result: D2 ag-1, D2 PAM-1, D2 antagonist)
O=C(CCN1CCc2ccccc2C1)Nc1ccc2c(c1)OCO2	D2 antagonist 59
COc1cc(NC(=O)Cn2c(=O)n(Cc3ccccc3Cl)c(=O)c3cc(OC)c(OC)cc32)cc(OC)c1	none (no result: D2 ag-2, D2 PAM-2, D2 antagonist)
COc1ccccc1N1CCN(CC(O)c2ccc3cc[nH]c3c2)CC1 (stereo not drawn)	D2 ag-1 36.9, D2 antagonist 59.6
CCc1cccc(CC)c1NC(=O)/C(C#N)=C/c1ccccc1C(F)(F)F	D2 PAM-2 96
O=[N+]([O-])c1ccc(S(=O)(=O)NCCN2CCOCC2)cc1	D2 PAM-1 49
O=C(CSc1nc2ccccc2o1)Nc1nc(-c2ccccc2)cs1	D2 antagonist 30
CCC(=O)N1CCc2cc(S(=O)(=O)CCC(=O)NCCc3ccc(S(N)(=O)=O)cc3)ccc21	D2 antagonist 32
CSc1ccc(CCNC(=O)Cn2c(C)c3cnn(-c4ccccc4)c(=O)c3c2C)cc1	none (no result: D2 ag-1, D2 ag-2, D2 PAM-2, D2 antagonist)
Cc1ccc2oc(C(Cl)(Cl)Cl)cc(=O)c2c1	D2 PAM-2 76
CN(C)/C=N/c1ncc(C(=O)c2ccc(Cl)cc2)s1	D2 antagonist 57
CCOC(=O)c1sc(/N=C/c2c(O)ccc3ccccc23)cc1C	D2 antagonist 31
COc1cc(C(=O)O/N=C2\C=CC(=O)C(C)=C2)cc(OC)c1OC	none
CCOc1cc(N2CCOCC2)c(OCC)cc1NC(=O)C1=COCCO1	D2 antagonist 39
Cc1c(Nc2c3ccccc3nc3ccccc23)c(=O)n(-c2ccccc2)n1C	none
CCOC(=O)c1cc(-c2ccc(OC)cc2)n(CCC(=O)NCCc2ccccc2)c1C	none (no result: D2 ag-2, D2 PAM-2, D2 antagonist)
Cc1cc(C)c2c(c1)[C@@H]1C=CC[C@@H]1[C@H](c1ccc(S(=O)(=O)N3CCOCC3)cc1)N2	D2 antagonist 35.0
Cc1ccccc1NC(=O)c1sc(Cl)nc1-c1ccccc1	D2 antagonist 30.7
CCOC(=O)C1=C(O)C(=O)N(c2ccccc2)C1c1cccc([N+](=O)[O-])c1 (stereo not drawn)	D2 antagonist 33.0
COc1cc(C(CC(=O)NCc2ccc(F)cc2)N2Cc3ccccc3C2=O)cc(OC)c1OC (stereo not drawn)	none (no result: D2 ag-1, D2 ag-2, D2 PAM-2, D2 antagonist)
C=CCC(NCc1ccccc1)c1ccco1 (stereo not drawn)	D2 PAM-1 41
C[C@H](CO)N1C[C@H](C)[C@@H](CN(C)C(=O)OCc2ccccc2)OCc2cn(nn2)CCCC1=O	none (no result: D2 ag-1, D2 PAM-1, D2 antagonist)
COc1ccc(C2c3c(n(C)c4ccccc34)C(=O)N2CC(=O)Nc2ccccc2F)cc1 (stereo not drawn)	none (no result: D2 ag-2, D2 PAM-2, D2 antagonist)
O=C(Nc1ccsc1C(=O)NC1CCCCC1)c1ccccc1	D2 antagonist 31
Cc1ccc(S(=O)(=O)N2CCCCC2)cc1C(=O)NC1CCCCC1	D2 PAM-1 42
CCC(CC)C(=O)Nc1ccc(OCc2cc(=O)n3ccc(C)cc3n2)cc1	none (no result: D2 ag-1, D2 ag-2, D2 PAM-2, D2 antagonist)
O=C(NC1CCCC1)c1ccc2nc(-c3ccco3)c(-c3ccco3)nc2c1	D2 antagonist 33
Cc1ccc(C)c(NS(=O)(=O)c2ccc(OCC(=O)N3CCOCC3)cc2)c1	D2 antagonist 32
O=C(NCC(O)c1ccc([N+](=O)[O-])cc1)Nc1ccccc1 (stereo not drawn)	none
NS(=O)(=O)c1ccc(CNC(=O)CCSCCC(=O)NCc2ccc(S(N)(=O)=O)cc2)cc1	D2 antagonist 32.9
CC(C)N(C(=O)N1CCN(c2ccnc3cc(Cl)ccc23)CC1)C(C)C	D2 antagonist 30.5
O=[N+]([O-])c1ccc(Cl)c(S(=O)(=O)Nc2ccc(-c3ccc(N4CCOCC4)nn3)cc2)c1	none
C/C(=N\NC(=O)c1c(Cl)cnn1C)c1cccnc1	none (no result: D2 ag-1, D2 antagonist)
COC(=O)c1cn(CC(=O)N2C(C)CCCC2C)c2ccccc12 (stereo not drawn)	none
Cc1ccc(/C=C/c2nc3sc(C(=O)O)c(C)c3c(=O)[nH]2)cc1[N+](=O)[O-]	D2 ag-2 inconclusive, D2 antagonist 33
CCOc1ccc(-c2cc(CCCC(=O)NCCc3ccc(OCC)c(OCC)c3)no2)cc1	none (no result: D2 ag-2, D2 PAM-2, D2 antagonist)
CCOC(=O)C1CCCN(C(=O)c2cc(Cl)ccc2Cl)C1 (stereo not drawn)	D2 antagonist 31
O=C(Nc1nnc2n1CCS2)c1cc(C(F)(F)F)cc(C(F)(F)F)c1	none (no result: D2 ag-1, D2 ag-2, D2 PAM-2, D2 antagonist)
Fc1ccc(N2CCN(C3CCC(c4ccccc4)CC3)CC2)cc1 (stereo not drawn)	D2 antagonist 53
COc1ccccc1/C=C\C(=O)NCC(=O)N/N=C/c1cccc(OC)c1O	D2 antagonist 49
COc1ccccc1C1CCN(c2cc(O)ccc2[N+](=O)[O-])CC1	D2 antagonist 34
CSc1ncccc1C(=O)Nc1ccc(OC(F)(F)F)cc1	none
Cc1ccccc1Nc1nc(-c2sc(NC(=O)c3cccc(Cl)c3)nc2C)cs1	D2 PAM-1 30.9 (no result: D2 ag-2, D2 PAM-2)
COc1ccc(C(=O)Nc2cc(C(F)(F)F)ccc2-n2cnc3ccccc32)cc1	none
CC(Sc1nc(C(F)(F)F)nc2ccccc12)C(=O)NC1CCCC1 (stereo not drawn)	none
COc1ccc(NC(=O)c2cc(S(=O)(=O)N3CCCC3)c[nH]2)cc1	none
N#Cc1c(-n2ncnc2-c2ccccc2Cl)sc2c1CCCCC2	none (no result: D2 PAM-1, D2 ag-2, D2 PAM-2, D2 antagonist)
Cc1ccc(C)c(-c2[nH]c3c(c2-c2c(-n4cccc4)n(C)c(=O)[nH]c2=O)c(=O)[nH]c(=O)n3C)c1	none (no result: D2 ag-1, D2 ag-2, D2 PAM-2, D2 antagonist)
O=S(=O)(c1ccccc1)N1CCN(CCOc2ccc(F)cc2)CC1	none (no result: D2 ag-1, D2 PAM-1, D2 antagonist)
Cc1cc(Nc2ccccc2)nn1C(=O)c1ccc(Cl)cc1	none
Cc1ccc(CN2CCN(CC3CC4C=CC3C4)CC2)cc1 (stereo not drawn)	D2 antagonist 65.4
NC(=O)CC(NC(=O)c1ccc(Cl)cc1)C(=O)NCCc1ccc(S(N)(=O)=O)cc1 (stereo not drawn)	none
COc1ccc(S(=O)(=O)NC(C)C(=O)N2CCCC2)cc1Cl (stereo not drawn)	none

Screening results as filed in PubChem.
